Drawing on PubChem BioAssay (Tox21), this text covers Potency, max activation and outcome for 5 molecules.

Several values for one entry are separate records, joined by “and”; a condition that tells them apart may be missing. Equal entries are not always repeated. Results filed as inconclusive are left out. Some compounds were tested as several samples or in several runs, with calls that do not always agree. Activity calls are given as the source filed them. Unless noted, the call rests on the fitted dose curve; in most records, active means well fitted curve in the direction sought with a large enough effect in the repeat runs; inconclusive means weak or mixed curves; inactive means no such curve, though single readings can be large; an effect the other way counts as inactive or inconclusive.

The nature of assay [1]: Human pregnane X receptor (PXR) small molecule agonists, qHTS cell viability counter screen (AID 1346977). Further: nearly all actives have a fitted effect of over 50% in size. Further: potency means the concentration at half of the fitted maximal effect. In short, it runs like this:
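Same-well viability read: CellTiter-Fluor added after 23 hr compound exposure, fluorescence measured 1 hr later. Cells were PXR-Luc HepG2 seeded at 2,000/well in 5% charcoal-stripped FBS medium, rested 5 hr before dosing at 37 C.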
For orientation: In qHTS, concentration-response curves come from the screen itself.

The nature of assay [2]: Caspase-3/7 induction in HepG2 cells by small molecules, qHTS assay (AID 1346978). Further: nearly all actives have a fitted effect of over 15% in size. The method, boiled down: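 Wild-type HepG2 cells (2,000/well) were settled 5 h at 37 C, 5% CO2, then exposed to compounds in DMSO for 17 h. Caspase-3/7 activity was read by luminescence 30 min after adding Caspase-Glo 3/7 reagent at room temperature.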
Assay [3] can be described thus: Caspase-3/7 induction in CHO-K1 cells by small molecules, qHTS cell viability counter screen (AID 1346979). Further: nearly all actives have a fitted effect of over 35% in size. Further: potency means the concentration at half of the fitted maximal effect. In short, it runs like this:
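Cytotoxicity counter screen: CellTiter-Fluor added to compound-treated wild-type CHO-K1 cells at 16 h (37C, 5% CO2), fluorescence measured 1 h later; same wells as caspase-3/7 measurement.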

The nature of assay [4]: Caspase-3/7 induction in CHO-K1 cells by small molecules, qHTS assay (AID 1346980). Further: nearly all actives have a fitted effect of over 15% in size. In short, it runs like this: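 Wild-type cells were seeded at 1,500 per well and settled 5 hr at 37 C, 5% CO2, then exposed to DMSO-dissolved compounds for 17 hr. Caspase-Glo 3/7 reagent was added, and luminescence was read after 30min at room temperature.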
Assay [5] can be described thus: Caspase-3/7 induction in HepG2 cells by small molecules, qHTS cell viability counter screen (AID 1346981). Further: series mostly up to about 92 µM; nearly all actives have a fitted effect of over 30% in size. The method, boiled down:
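Wild-type HepG2 cells, 2,000/well, settled 5 hr at 37 C, 5% CO2 before compound addition. Viability read by CellTiter-Fluor fluorescence, reagent added after 16 hr compound exposure, then 1 hr at 37C, in the same wells as the caspase read.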

In assay [6] the target is Nuclear receptor subfamily 1 group I member 2 (Homo sapiens) (UniProt O75469). The assay can be described thus: Human pregnane X receptor (PXR) small molecule agonists, qHTS assay (AID 1346982). Further: nearly all actives have a fitted effect of over 35% in size. Further: potency means the concentration at half of the fitted maximal effect. In short, it runs like this:
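PXR-Luc HepG2 reporter cells (CYP3A4-driven luciferase) in 5% charcoal-stripped FBS medium, plated 5 h before compound addition, then treated 24 h at 37C. Luciferase read by ONE-Glo luminescence after 30 min at room temperature.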

In assay [7] the target is Nuclear receptor subfamily 1 group I member 2 (Rattus norvegicus) (UniProt Q9R1A7). The assay can be described thus: Rat pregnane X receptor (rPXR) activation by small molecules, qHTS assay (AID 1346983). Further: nearly all actives have a fitted effect of over 20% in size. As to conditions: rPXR luciferase reporter cells, One-Glo luminescence, 24 h; stronger effect = higher value. In short, it runs like this:
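Cell-based rPXR luciferase reporter assay, 2,000 cells per well, rested 5hr at 37 C before compound addition in DMSO, then 24 hr at 37 C. One-Glo reagent was added and luminescence read after 30 min at room temperature.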

Assay [8] addresses Nuclear receptor subfamily 1 group I member 2 (Homo sapiens) (UniProt O75469). As to the kind of experiment: CYP3A4 induction through human pregnane X receptor (PXR) by small molecules, qHTS assay (AID 1346984). Further: nearly all actives have a fitted effect of over 40% in size. The method, boiled down:
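DPX-2 HepG2 cells carrying a PXR response element and CYP3A4-promoter luciferase construct, treated with compounds 24 hr at 37C. Then P450-Glo CYP3A4 Luciferin-IPA substrate (3uM final) for 3 hr at 37C, One-Glo added, luminescence read.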

Assay [9] shares this target. The assay can be described thus: Human pregnane X receptor (PXR) activation by small molecules, qHTS assay (AID 1346985). Further: nearly all actives have a fitted effect of over 40% in size. In short, it runs like this:
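DPX-2 cells (HepG2 co-transfected with a PXR response element and a CYP3A4-promoter luciferase construct) were seeded at 2,000 per well, rested 5 hr at 37C, then exposed to DMSO-dissolved compounds for 24 hr. Activation was read as luciferase luminescence.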

Assay [10] addresses Acetylcholinesterase (Homo sapiens) (UniProt P22303). As to the kind of experiment: Acetylcholinesterase (AChE) small molecule antagonists: colormetric cell-based qHTS assay (AID 1347395; calls by dose curve; further: nearly all actives have a fitted effect of over 30% in size; further: potency means the concentration at half of the fitted maximal effect). In short, it runs like this: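 Colorimetric readout: DTNB quantifies thiocholine from acetylthiocholine hydrolysed by endogenous AChE of SH-SY5Y cells (2,000/well, plated overnight). Compound pretreatment 30 min, substrate incubation 90 min, both 37 C.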

Assay [11] has the same target. The assay can be described thus: Acetylcholinesterase (AChE) small molecule antagonists: enzyme-based qHTS assay (AID 1347397; calls by dose curve; further: nearly all actives have a fitted effect of over 55% in size; further: potency means the concentration at half of the fitted maximal effect). The settings on record: Potency: AChE enzyme activity inhibition. In short, it runs like this:
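Human recombinant acetylcholinesterase; substrate acetylthiocholine; thiocholine quantified with DTNB (colorimetric). Compound preincubation 30 min RT; reaction 10 min RT.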

Assay [12] has the same target. As to the kind of experiment: Acetylcholinesterase (AChE) small molecule antagonists: enzyme-based qHTS assay with human liver microsomes (AID 1347399; calls by dose curve; further: nearly all actives have a fitted effect of over 60% in size). The settings on record: Potency: qHTS inhibition. In short, it runs like this: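 Recombinant human AChE (50 mU/mL in the enzyme mix) and human liver microsomes (0.25 mg/mL final) were preincubated with compound and NADPH (0.25 mg/mL final) for 30 min at 37 C. Acetylthiocholine/DTNB was then added; thiocholine was read colorimetrically after 10 min at room temperature.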

Assay [13] deals with Cytochrome P450 2D6 (Homo sapiens) (UniProt P10635). The assay can be described thus: Cytochrome P450 Family 2 Subfamily D Member 6 (CYP2D6) small molecule antagonists: luciferase reporter qHTS assay (AID 1671196). Further: nearly all actives have a fitted effect of over 50% in size. Further: potency means the concentration at half of the fitted maximal effect. In short, it runs like this: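 Cell-free P450-Glo system: CYP2D6 with proluciferin substrate was pre-incubated with compound for 10 min, then reacted with NADPH regeneration for 1 h at room temperature. Luciferin product was detected after 20 min, and data were reported as relative luminescence units.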
Cytochrome P450 2D6 (Homo sapiens), sequence (P10635 whole entry, looked up): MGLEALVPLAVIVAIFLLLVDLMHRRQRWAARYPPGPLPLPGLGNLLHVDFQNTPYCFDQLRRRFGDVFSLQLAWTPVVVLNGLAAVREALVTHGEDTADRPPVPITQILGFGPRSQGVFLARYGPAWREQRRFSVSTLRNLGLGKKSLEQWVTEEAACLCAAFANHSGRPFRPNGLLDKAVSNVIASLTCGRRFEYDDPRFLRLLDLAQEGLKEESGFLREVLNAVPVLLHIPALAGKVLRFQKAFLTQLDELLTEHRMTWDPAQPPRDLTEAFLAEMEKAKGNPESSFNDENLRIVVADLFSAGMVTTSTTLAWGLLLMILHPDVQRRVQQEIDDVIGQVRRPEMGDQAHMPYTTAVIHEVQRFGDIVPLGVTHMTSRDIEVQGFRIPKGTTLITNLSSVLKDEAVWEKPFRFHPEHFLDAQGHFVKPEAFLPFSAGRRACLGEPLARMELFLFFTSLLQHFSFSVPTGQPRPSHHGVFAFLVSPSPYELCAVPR

The target of assay [14] is Cytochrome P450 2C19 (Homo sapiens) (UniProt P33261). The assay can be described thus: Cytochrome P450 Family 2 Subfamily C Member 19 (CYP2C19) small molecule antagonists: luciferase reporter qHTS assay (AID 1671197). Further: nearly all actives have a fitted effect of over 65% in size. Further: potency means the concentration at half of the fitted maximal effect. The method, boiled down: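 Inhibition of CYP2C19 was scored from loss of luminescence in a P450-Glo proluciferin substrate assay, NADPH-started and run 1 h at 37C, with ketoconazole as positive control.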
Cytochrome P450 2C19 (Homo sapiens), sequence (P33261 whole entry, looked up): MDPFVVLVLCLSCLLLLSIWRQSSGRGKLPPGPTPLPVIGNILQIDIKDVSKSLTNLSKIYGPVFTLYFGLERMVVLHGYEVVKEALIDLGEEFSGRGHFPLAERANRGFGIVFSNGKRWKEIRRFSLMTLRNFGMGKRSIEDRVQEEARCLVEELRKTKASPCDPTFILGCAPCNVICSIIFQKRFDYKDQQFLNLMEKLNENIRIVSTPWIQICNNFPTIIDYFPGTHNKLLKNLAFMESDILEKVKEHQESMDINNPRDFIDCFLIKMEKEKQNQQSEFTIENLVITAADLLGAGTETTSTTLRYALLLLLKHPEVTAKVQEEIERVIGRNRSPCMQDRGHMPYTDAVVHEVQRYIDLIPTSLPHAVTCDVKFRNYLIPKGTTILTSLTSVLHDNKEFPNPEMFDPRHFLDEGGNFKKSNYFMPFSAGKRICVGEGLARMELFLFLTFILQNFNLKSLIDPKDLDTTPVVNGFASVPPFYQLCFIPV

Assay [15] concerns the target Cytochrome P450 2C9 (Homo sapiens) (UniProt P11712). As to the kind of experiment: Cytochrome P450 Family 2 Subfamily C Member 9 (CYP2C9) small molecule antagonists: luciferase reporter qHTS assay (AID 1671198). Further: nearly all actives have a fitted effect of over 50% in size. Further: potency means the concentration at half of the fitted maximal effect. In short, it runs like this:
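CYP2C9 activity was measured with a P450-Glo proluciferin substrate. Enzyme–substrate mix was held with compound for 10 min at room temperature, then NADPH regeneration solution was added for 1 h at 37C. Luciferin product was read as luminescence.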
For orientation: A reporter such as luciferase makes a cellular process visible.

The target of assay [16] is Cytochrome P450 1A2 (Homo sapiens) (UniProt P05177). The assay can be described thus: Cytochrome P450 Family 1 Subfamily A Member 2 (CYP1A2) small molecule antagonists: luciferase reporter qHTS assay (AID 1671199). Further: nearly all actives have a fitted effect of over 50% in size. Further: potency means the concentration at half of the fitted maximal effect. In short, it runs like this:
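P450-Glo CYP1A2 enzyme–proluciferin substrate mix with compound 10 min at room temperature, then NADPH regeneration 1 h at room temperature. Luciferin detection reagent added, luminescence read after 20 min; furafylline positive control.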

In assay [17] the target is Voltage-gated inwardly rectifying potassium channel KCNH2 (Homo sapiens) (UniProt Q12809). As to the kind of experiment: Human Ether-a-go-go-Related Gene (hERG) channel small molecule antagonists: fluorescence cell-based qHTS assay (AID 1671200). In short, it runs like this:
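Thallium flux as potassium surrogate: FluxOR II dye loaded 1 h at room temperature into hERG-expressing U2OS cells, then stimulus buffer added after 10 min. Kinetic 480 nm excitation/540 nm emission read, 2 min.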
(The hERG channel carries a current that helps repolarise heart muscle cells.)

The target in assay [18] is Cytochrome P450 3A4 (Homo sapiens) (UniProt P08684). The assay can be described thus: Cytochrome P450 Family 3 Subfamily A Member 4 (CYP3A4) small molecule antagonists: luciferase reporter qHTS assay (AID 1671201). Further: nearly all actives have a fitted effect of over 50% in size. Further: potency means the concentration at half of the fitted maximal effect. In short, it runs like this:
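Recombinant human CYP3A4 converts a proluciferin substrate to luciferin over 1 h at room temperature after NADPH regeneration solution is added (compound preincubated 10 min); detection reagent stops reaction, luminescence read 20 min later as relative units.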

The target of assay [19] is Acetylcholinesterase (Homo sapiens) (UniProt P22303). As to the kind of experiment: Acetylcholinesterase (AChE) small molecule antagonists: fluorescence cell-based qHTS assay (AID 1347398; calls by dose curve; further: nearly all actives have a fitted effect of over 50% in size; further: potency means the concentration at half of the fitted maximal effect). As to conditions: Potency: AChE activity. The method, boiled down: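 Thiocholine generated from acetylthiocholine by SH-SY5Y cell AChE is detected with Thiolite Green (Ex/Em 490/520 nm) after 40 min at room temperature, following 30 min compound pretreatment at 37 C.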
Acetylcholinesterase (Homo sapiens), sequence (P22303 whole entry, looked up): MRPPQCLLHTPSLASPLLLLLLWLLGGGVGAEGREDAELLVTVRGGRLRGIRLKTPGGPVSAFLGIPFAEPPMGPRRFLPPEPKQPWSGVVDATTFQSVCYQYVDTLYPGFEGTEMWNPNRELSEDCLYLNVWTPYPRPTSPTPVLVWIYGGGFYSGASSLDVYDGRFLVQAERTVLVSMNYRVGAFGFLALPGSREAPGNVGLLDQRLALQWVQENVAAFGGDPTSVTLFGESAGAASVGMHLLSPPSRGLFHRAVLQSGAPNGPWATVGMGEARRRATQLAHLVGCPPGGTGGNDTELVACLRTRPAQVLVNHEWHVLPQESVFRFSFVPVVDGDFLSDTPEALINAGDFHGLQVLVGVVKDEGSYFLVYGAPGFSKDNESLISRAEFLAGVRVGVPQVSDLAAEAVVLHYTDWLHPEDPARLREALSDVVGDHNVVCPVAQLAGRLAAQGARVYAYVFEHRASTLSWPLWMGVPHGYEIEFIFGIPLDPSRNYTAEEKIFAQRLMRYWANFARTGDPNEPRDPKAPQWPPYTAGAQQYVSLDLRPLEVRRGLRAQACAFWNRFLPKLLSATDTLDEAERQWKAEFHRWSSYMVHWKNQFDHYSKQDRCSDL
On the % scale 0 is the no-effect control and ±100 the full control effect.

Cytochrome P450 2C9 (Homo sapiens), sequence (P11712 whole entry, looked up): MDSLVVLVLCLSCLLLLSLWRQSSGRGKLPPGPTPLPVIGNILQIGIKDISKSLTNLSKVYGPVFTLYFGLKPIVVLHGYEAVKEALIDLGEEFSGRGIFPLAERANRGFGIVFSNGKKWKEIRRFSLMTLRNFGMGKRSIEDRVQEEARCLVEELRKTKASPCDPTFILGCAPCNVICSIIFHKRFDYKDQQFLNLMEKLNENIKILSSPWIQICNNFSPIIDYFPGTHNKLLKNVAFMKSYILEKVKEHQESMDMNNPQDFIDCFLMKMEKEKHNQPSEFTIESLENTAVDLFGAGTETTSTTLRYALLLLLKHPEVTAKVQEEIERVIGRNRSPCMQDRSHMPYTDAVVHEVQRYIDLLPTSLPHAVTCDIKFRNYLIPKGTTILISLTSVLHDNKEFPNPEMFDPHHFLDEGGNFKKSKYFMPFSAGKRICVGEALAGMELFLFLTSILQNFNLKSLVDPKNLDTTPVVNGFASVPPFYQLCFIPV
Cytochrome P450 3A4 (Homo sapiens), sequence (P08684 whole entry, looked up): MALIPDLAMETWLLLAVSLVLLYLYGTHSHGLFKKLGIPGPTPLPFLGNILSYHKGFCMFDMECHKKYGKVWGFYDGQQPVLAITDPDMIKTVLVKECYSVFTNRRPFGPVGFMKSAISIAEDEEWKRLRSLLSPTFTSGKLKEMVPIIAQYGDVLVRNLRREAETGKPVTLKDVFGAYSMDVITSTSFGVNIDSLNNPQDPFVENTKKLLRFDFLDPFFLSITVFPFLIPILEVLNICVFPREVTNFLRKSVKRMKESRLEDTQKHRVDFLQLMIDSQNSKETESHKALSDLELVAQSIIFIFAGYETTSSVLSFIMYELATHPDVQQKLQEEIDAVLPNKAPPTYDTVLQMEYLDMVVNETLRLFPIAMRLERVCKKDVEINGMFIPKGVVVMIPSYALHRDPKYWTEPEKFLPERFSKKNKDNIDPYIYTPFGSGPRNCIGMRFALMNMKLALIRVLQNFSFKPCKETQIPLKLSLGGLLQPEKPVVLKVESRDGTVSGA
Voltage-gated inwardly rectifying potassium channel KCNH2 (Homo sapiens), sequence (Q12809 whole entry, looked up): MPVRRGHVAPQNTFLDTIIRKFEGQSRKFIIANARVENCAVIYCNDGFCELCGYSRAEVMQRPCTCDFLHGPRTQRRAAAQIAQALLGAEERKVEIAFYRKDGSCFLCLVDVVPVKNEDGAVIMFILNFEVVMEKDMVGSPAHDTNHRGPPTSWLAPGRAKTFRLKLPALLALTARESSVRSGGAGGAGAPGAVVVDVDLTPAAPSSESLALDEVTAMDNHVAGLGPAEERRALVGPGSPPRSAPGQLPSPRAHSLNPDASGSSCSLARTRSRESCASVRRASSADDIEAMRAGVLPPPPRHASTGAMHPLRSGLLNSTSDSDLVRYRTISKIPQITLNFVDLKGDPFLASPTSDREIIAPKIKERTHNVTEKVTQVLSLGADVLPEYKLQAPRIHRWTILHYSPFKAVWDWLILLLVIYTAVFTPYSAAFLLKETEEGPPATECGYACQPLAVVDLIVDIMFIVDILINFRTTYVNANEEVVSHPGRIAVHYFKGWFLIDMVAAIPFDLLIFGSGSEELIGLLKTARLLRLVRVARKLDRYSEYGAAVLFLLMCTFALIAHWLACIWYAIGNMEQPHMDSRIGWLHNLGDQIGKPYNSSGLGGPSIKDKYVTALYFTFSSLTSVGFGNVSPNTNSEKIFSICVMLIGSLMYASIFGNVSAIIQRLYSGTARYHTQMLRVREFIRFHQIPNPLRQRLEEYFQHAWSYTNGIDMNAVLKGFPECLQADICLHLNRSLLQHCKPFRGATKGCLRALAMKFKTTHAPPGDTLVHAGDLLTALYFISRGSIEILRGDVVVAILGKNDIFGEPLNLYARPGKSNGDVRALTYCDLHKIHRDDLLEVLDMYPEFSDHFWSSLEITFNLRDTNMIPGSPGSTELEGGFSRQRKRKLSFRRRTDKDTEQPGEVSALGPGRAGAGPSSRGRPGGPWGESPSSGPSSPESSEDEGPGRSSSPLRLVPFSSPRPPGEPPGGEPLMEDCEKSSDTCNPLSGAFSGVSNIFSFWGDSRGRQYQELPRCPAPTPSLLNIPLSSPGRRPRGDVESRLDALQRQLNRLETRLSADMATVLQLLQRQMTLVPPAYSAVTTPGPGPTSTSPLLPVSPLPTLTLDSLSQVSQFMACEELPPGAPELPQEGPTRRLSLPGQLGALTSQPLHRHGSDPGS
Nuclear receptor subfamily 1 group I member 2 (Homo sapiens), sequence (O75469 whole entry, looked up): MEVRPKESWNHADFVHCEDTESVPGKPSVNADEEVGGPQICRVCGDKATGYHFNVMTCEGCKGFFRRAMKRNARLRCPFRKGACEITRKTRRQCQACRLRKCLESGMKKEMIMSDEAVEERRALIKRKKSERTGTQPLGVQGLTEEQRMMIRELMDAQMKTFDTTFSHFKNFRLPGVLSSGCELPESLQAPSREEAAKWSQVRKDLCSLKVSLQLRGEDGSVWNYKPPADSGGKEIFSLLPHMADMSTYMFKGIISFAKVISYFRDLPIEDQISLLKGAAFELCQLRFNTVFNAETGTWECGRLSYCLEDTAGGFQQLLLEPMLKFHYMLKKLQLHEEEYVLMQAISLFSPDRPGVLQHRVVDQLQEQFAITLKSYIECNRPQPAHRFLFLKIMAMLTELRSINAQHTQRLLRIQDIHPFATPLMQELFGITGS
Cytochrome P450 1A2 (Homo sapiens), sequence (P05177 whole entry, looked up): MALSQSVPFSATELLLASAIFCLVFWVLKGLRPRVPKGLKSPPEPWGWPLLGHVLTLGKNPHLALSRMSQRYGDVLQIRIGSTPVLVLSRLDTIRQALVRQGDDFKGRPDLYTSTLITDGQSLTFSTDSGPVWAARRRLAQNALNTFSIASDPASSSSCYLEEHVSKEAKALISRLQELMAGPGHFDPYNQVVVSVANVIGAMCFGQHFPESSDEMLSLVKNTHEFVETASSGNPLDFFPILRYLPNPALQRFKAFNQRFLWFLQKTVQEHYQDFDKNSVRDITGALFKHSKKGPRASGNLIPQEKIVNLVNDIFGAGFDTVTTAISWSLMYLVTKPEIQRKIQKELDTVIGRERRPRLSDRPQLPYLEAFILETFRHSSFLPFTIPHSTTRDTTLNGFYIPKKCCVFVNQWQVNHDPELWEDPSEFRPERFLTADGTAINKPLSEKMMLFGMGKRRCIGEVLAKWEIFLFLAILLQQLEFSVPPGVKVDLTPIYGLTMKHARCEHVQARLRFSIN

Take `COP(=S)(OC)Oc1ccc(S(=O)(=O)N(C)C)cc1`: the Potency entry in [1], in assay [2], in [3], in assay [4], in assay [5] and in [8] was “inactive” throughout. Further, the Potency entry in assay [11], in assay [12] and in [17] was “inactive” in each case. Besides, the Potency in assay [6] was 34.4 µM (active) and inactive; in assay [10], 39.9 µM (active); in assay [13], 35.6 µM (active); in [14] it was 79.6 nM (active) and 55 nM (active); in assay [15] it was 356 nM (active) and 490 nM (active); in assay [16] it was 31.7 µM (active) and inactive. In addition, the Potency in assay [18] is 7.96 µM (active) and 6.92 µM (active). In addition, the max activation in assay [7] is -2.31% (inactive). Besides, the call in [9] was inactive.

`Clc1cccc(C(Cl)(Cl)Cl)n1`: the Potency entry in assay [1], in [2], in assay [3], in assay [4], in assay [5] and in [6] was “inactive” throughout. The Potency result in assay [10], in assay [11], in assay [19], in assay [12], in [13] and in [14] was “inactive” each time. Also, the Potency result in assay [15], in assay [17] and in assay [18] was “inactive” throughout. Moreover, the Potency in assay [16] was 11.2 µM (active).

`Cc1ccc(N=CN(C)C=Nc2ccc(C)cc2C)c(C)c1`: the Potency entry in assay [1], in assay [2], in assay [3], in assay [4], in assay [5] and in [8] was “inactive” throughout. For the same molecule, the Potency entry in [10], in assay [11], in assay [19], in [12], in assay [15] and in [17] was “inactive” in each case. Also, the Potency result in [18] was “inactive”. Besides, the Potency was 15.4 µM (active) and inactive in assay [6]; 31.9 µM (active) and 35.6 µM (active) and 27.5 µM (active) in [13]; 79.6 µM (active) and inactive in [14]; 31.9 µM (active) and 35.6 µM (active) and 30.9 µM (active) in assay [16]. In addition, in assay [7], the max activation is 0.462% (inactive). In assay [9], the result was inactive.

For `O=NN1CCOCC1`, the Potency entry in assay [1], in [2], in assay [3], in assay [4], in [5] and in [6] was “inactive” each time. The Potency entry in [10], in assay [11], in assay [19], in assay [12], in [13] and in assay [14] was “inactive” throughout. Moreover, the Potency entry in assay [15], in [16], in assay [17] and in assay [18] was “inactive” each time.

Consider `S=c1[nH]c2ccccc2[nH]1`, for which the Potency is 50.1 µM (active) and inactive in [1]; 13.7 µM (active) and inactive in [3]; 68.7 µM (active) in [6]; 35.7 µM (active) and inactive in assay [11]; 10.1 µM (active) and inactive in assay [19]; 39.9 µM (active) in assay [14]. Further, the Potency in [16] was 35.7 µM (active) and 35.6 µM (active); in assay [18] it was 5.65 µM (active) and 7.96 µM (active). The Potency result in assay [2], in assay [4], in [5], in assay [10], in assay [12] and in assay [13] was “inactive” each time. Besides, the Potency result in [15] and in assay [17] was “inactive” in each case.
